Drawing on PubChem BioAssay AID652192 (Johns Hopkins Ion Channel Center, 2013), this text covers outcome for 33 compounds.

Entries with a potency or affinity are not part of this list. Activity calls are given as the source filed them.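 Rule for the calls: active = peak inhibition of the KCNQ2 potassium channel over 30% at some tested dose, with a fitted dose response curve; inactive = no inhibition at any dose, or no curve fitted.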

Chain of Potassium voltage-gated channel subfamily KQT member 2 (Rattus norvegicus) (O88943 whole entry, looked up): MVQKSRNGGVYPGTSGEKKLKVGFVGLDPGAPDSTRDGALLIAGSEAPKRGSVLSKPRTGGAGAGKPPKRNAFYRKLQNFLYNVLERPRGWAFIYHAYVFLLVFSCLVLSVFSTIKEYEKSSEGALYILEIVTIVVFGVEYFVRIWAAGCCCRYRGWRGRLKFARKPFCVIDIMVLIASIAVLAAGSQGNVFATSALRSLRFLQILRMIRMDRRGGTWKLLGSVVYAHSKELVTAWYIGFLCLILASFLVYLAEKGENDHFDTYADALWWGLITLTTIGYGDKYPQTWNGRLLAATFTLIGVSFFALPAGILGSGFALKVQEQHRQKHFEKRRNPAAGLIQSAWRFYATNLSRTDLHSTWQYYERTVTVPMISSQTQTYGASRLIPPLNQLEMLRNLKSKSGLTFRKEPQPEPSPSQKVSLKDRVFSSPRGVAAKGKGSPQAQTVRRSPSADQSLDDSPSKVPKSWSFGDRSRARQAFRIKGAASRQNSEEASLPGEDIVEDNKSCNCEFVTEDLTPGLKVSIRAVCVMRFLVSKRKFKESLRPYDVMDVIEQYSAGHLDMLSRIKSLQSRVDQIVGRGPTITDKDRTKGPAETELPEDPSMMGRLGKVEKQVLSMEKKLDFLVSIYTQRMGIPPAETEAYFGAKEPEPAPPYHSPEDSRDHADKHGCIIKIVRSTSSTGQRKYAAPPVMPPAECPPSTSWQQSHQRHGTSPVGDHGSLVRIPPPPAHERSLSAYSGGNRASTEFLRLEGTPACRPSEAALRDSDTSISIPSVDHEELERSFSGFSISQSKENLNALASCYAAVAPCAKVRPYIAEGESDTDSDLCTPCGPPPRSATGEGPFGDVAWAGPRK

This assay has as its target Potassium voltage-gated channel subfamily KQT member 2 (Rattus norvegicus) (UniProt O88943). The assay can be described thus: block of rat KCNQ2 potassium channel – cell-based, FluxOR thallium flux, concentration-response, selectivity assay for TASK1 inhibitor project, SAR follow-up (AID 652192). Conditions: KCNQ2 cell line, FluxOR thallium flux fluorescence; series mostly up to 30 µM.
On to `O=C(Nc1cccc(NC(=O)c2cccc(Cl)c2)c1)c1ccccc1`, for which the result was inactive.

Regarding `COc1ccccc1C(=O)Nc1cccc(NC(=O)c2cccc3ccccc23)c1`, the compound was called inactive.

With `CN(C)c1ccc(C(=O)Nc2cccc(NC(=O)c3ccccc3)c2)cc1`, the outcome was inactive.

For the compound `O=C(Nc1cccc(NC(=O)c2ccco2)c1)c1ccccc1`, the call was inactive.

`Cc1cccc(C(=O)Nc2cccc(NC(=O)c3ccc(C(C)(C)C)cc3)c2)c1`: the compound was called inactive.

Turning to `COc1ccccc1C(=O)Nc1cccc(NC(=O)c2ccccc2C(C)C)c1`, the result was inactive.

As for `CCCC(=O)C1CCN(c2ncnc3c2CN(C(=O)c2ccc(-c4ccccc4)cc2)CC3)CC1`, the outcome was inactive.

Regarding `CC(C)(C)c1ccc(C(=O)Nc2cccc(NC(=O)c3ccccc3)c2)cc1`, the outcome was inactive.

As to `COc1ccccc1NC(=O)c1cccc(NC(=O)c2ccccc2OC)c1`, the compound was called inactive.

As to `CCOc1ccccc1NC(=O)c1cccc(NC(=O)c2ccccc2OC)c1`, the compound was called inactive.

Take `COc1cccc(C(=O)Nc2cccc(NC(=O)c3cccc(C)c3)c2)c1`: the outcome was inactive.

`O=C(Nc1cccc(NC(=O)c2ccccc2C(F)(F)F)c1)c1ccccc1`: the outcome was inactive.

For `CCOc1ccccc1NC(=O)c1cccc(NC(=O)c2cccc(OC)c2)c1`, the result was inactive.

Take `Cc1cccc(C(=O)Nc2cccc(NC(=O)c3cccs3)c2)c1`: the call was inactive.

For `CCOc1ccccc1NC(=O)c1cccc(NC(=O)c2ccccc2OC(F)(F)F)c1`, the compound was classed as inactive.

For the compound `Cc1cccc(C(=O)Nc2cccc(NC(=O)c3ccccc3C(C)C)c2)c1`, the compound was called inactive.

With `Cc1cccc(C(=O)Nc2cccc(NC(=O)c3ccc(C(F)(F)F)cc3)c2)c1`, the outcome was inactive.

Take `CC(C)c1ccccc1C(=O)Nc1cccc(NC(=O)c2ccccc2OC(F)(F)F)c1`: the compound was classed as inactive.

Consider `CCOc1ccccc1NC(=O)c1cccc(NC(=O)C2CCCC2)c1`, for which the compound was classed as inactive.

Take `COc1ccccc1NC(=O)c1cccc(NC(=O)C2CCCC2)c1`: the outcome was inactive.

On to `Cc1cccc(C(=O)Nc2ccccc2NC(=O)c2ccccc2)c1`, for which the compound was called inactive.

`COc1ccccc1C(=O)Nc1cc(NC(=O)c2ccccc2C(C)C)ccc1F`: the compound was classed as inactive.

Regarding `O=C(Nc1cccc(NC(=O)c2ccc(F)cc2)c1)c1ccccc1`, the compound was called inactive.

Consider `O=C(Nc1cccc(NC(=O)C2CCCCC2)c1)c1ccccc1`, for which the compound was called inactive.

As for `CCOc1ccccc1NC(=O)c1cccc(NC(=O)c2ccc(C)cc2)c1`, the compound was called inactive.

As to `CCOc1ccccc1NC(=O)c1cccc(NC(=O)c2ccccc2C)c1`, the outcome was inactive.

Turning to `CCOc1ccccc1NC(=O)c1cccc(NC(=O)CC2CCCCC2)c1`, the outcome was inactive.

Consider `CCOc1ccccc1NC(=O)c1cccc(NC(=O)C2CCCO2)c1` (stereo not drawn), for which the result was inactive.

Turning to `COc1ccc(C(=O)Nc2cccc(NC(=O)c3cccc(C)c3)c2)cc1`, the compound was called inactive.

Regarding `Cc1cccc(C(=O)Nc2cccc(NC(=O)c3ccc(N(C)C)cc3)c2)c1`, the outcome was inactive.

As to `CCOc1ccccc1NC(=O)c1cccc(NC(=O)C2CCOC2)c1` (stereo not drawn), the compound was classed as inactive.

In the case of `COc1ccccc1C(=O)Nc1cccc(NC(=O)c2ccccc2OC)c1`, the compound was called inactive.

As to `Cc1cccc(C(=O)Nc2cccc(NC(=O)c3cccc(C(F)(F)F)c3)c2)c1`, the compound was called inactive.
